# Screens: PubChem BioAssay, National Center for Advancing Translational Sciences (NCATS)
# Only some compounds are listed: those with a hit (about 3.9% of all), similar ones and a draw of the others.
# HT1080NT lethal: qHTS for induction of synthetic lethality in tumor cells producing 2HG: qHTS for the HT-1080-NT fibrosarcoma cell line; Potency, µM (doses to about 46.1 µM), for inactives: at the top dose activity, negative = less viability, hits mostly cytotoxic; 360,000 tested, 1.6% active; HT-1080-NT fibrosarcoma viability, CellTiter-Glo ATP luminescence, 48 h;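 note: NT is the 2HG producing partner of a matched IDH1 knockdown line; 0% = DMSO-treated cells and -100% = media-only wells without cells; nearly all actives have a fitted effect of over 55% in size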
#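 Luminescent CellTiter-Glo readout after 48 hours of compound exposure at 37 degrees C defined viability of HT-1080-NT cells. Activity was normalized to DMSO wells and cell-free media wells; concentration-response curves were fitted and assigned curve classes.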
# ATXN2 expr inh: Primary qHTS for Inhibitors of ATXN expression | HEK-293 ATXN2-luciferase reporter, luminescence, 24 h | Potency, µM (highest dose often 57 µM), for the others: top-dose activity change, negative = inhibition, most hits filed as inhibitors | 360,000 tested, 0.72% active | AID 1745845, 2022; note: % is set by controls: 0 for no effect and ±100 for the full control effect; nearly all actives have a fitted effect of over 55% in size
#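 ATXN2-luciferase reporter cells (luciferase flanked by upstream and downstream ATXN2 gene portions) were treated 24 h at 37 °C with compounds at up to 57 uM. SteadyGlo luminescence gave expression; GF-AFC fluorescence gave viability.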
# HepG2 viability: qHTS for Inhibitors of TGF-b: Cytotox Counterscreen. HepG2 CAGA-GFP viability, ATP luminescence, 18 h. Potency, µM (series often up to 46.1 µM), for inactives: at the top dose activity change, negative = cytotoxicity, most hits filed as cytotoxic. 410,000 tested, 0.76% active
#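 CellTiter-Glo luminescence gave cytotoxicity after 18 hours at 37 degrees C. The cells were HepG2 CAGA-GFP in 1% FBS DMEM, stimulated with 500 pg/mL TGF-beta after compound addition. %Activity was normalised to no-cell wells (complete cell-killing) and DMSO (no toxicity), and curves were fitted and classified.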
# ATXN viability: Viability Counterscreen for Primary qHTS for Inhibitors of ATXN expression; Potency, µM (series often up to 56.7 µM), actives largely listed as cytotoxic; S2 cells (HEK-293 line with an ATXN2-luciferase reporter) viability, CellTiter-Fluor protease fluorescence, 24 h; 400,000 tested, 0.49% active; AID 651635, 2014; note: nearly all actives have a fitted effect of over 40% in size
# TGFb SMAD3 inh: qHTS for Inhibitors of TGF-b; HepG2 CAGA-GFP TGF-b/SMAD3 reporter, GFP fluorescence, 18 h; TGF-beta stimulated, 500 pg/mL final; Potency, µM (highest dose often 46.1 µM), without a hit: at the highest dose activity, negative = inhibition, usual class: inhibitors; 410,000 tested, 1.2% active; AID 588855, 2011; note: % is set by controls: 0 for no effect and ±100 for the full control effect; nearly all actives have a fitted effect of over 65% in size
#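 HEPG2 CAGA-GFP cells (1000/well, DMEM with 1% FBS) were pre-incubated 2 h at 37 degrees C, given compound by pin tool, then stimulated with TGF-beta at 500 pg/mL final for 18 h before per-cell GFP fluorescence imaging.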
# HT1080 IDH1KD tx: qHTS for induction of synthetic lethality in tumor cells producing 2HG: qHTS for the HT-1080-IDH1KD cell line. HT-1080 IDH1 knockdown viability, ATP luminescence, 48 h. 360,000 tested, 2% active. Potency, µM (doses to about 46.1 µM), for the others: top-dose activity, negative = toxicity, hits mostly cytotoxic;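 note: 0% = DMSO wells and -100% = cell-free medium wells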
#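 Luminescent ATP read-out (CellTiter-Glo, 10 min at room temperature) after 48 h compound exposure at 37 °C gave viability of IDH1-knockdown HT-1080 cells. Activity was normalised to DMSO and cell-free wells, then fitted as concentration-response curves.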
# * hit, by the source's call; i = inactive; ? = inconclusive; . = not tested or not shown; [ ] = remark or other dose. Calls come from the whole dose curve; as a rule, active = well fitted curve in the direction sought with a large enough effect; inconclusive = small, poorly fitted or top-dose-only effect, or another doubt; inactive = no such curve, though single readings can be large; an effect the other way counts as inactive or inconclusive. Potency is the fitted concentration of half-maximal effect.
SMILES,HT1080NT lethal,ATXN2 expr inh,HepG2 viability,ATXN viability,TGFb SMAD3 inh,HT1080 IDH1KD tx
COc1ccc(-c2cc(=O)c3c(OC)c(OC)c(OC)c(OC)c3o2)cc1OC,-8%,-3%,-18%,i,-2%,-22%
CCOc1cc2c(c3c1C(c1ccccc1)N(S(=O)(=O)c1ccc(C)cc1)C3)C(=O)C=CC2=O (stereo unspecified),6.5µM*,?,8.9µM*,6.3µM*,?,12µM*
CCCCCC1(C(=O)OCC)CC(CSC(=N)N)OC1=O (stereo unspecified),1%,0%,-73%,i,13µM*,2%
COc1ccc(Cl)cc1NC(=O)c1cc(-c2cc(C)ccc2O)n[nH]1,17%,3%,18%,i,2%,1%
CCCOc1ccc(C(=O)NNC(=S)NC(C)=O)cc1,7.1µM*,?,-15%,?,-19%,7.1µM*
Cc1ccc(C)c(NC(=O)N2CCN(C(=O)c3nsc4ccccc34)CC2)c1,.,.,9%,.,-17%,.
CCC(C)(C)NC(=O)C1CCN(S(=O)(=O)c2c(C)noc2/C=C/c2ccc(C)cc2)CC1,.,-1%,-14%,i,-8%,.
O=C(Oc1ccc(Br)cc1C(=O)/C=C/c1ccccc1F)c1ccco1,?,?,-47%,?,16µM*,?
CCc1cccc(-n2nnc(-c3nsc(NC(=O)c4cccs4)n3)c2C)c1,.,.,16µM*,.,?,.
CCCCNC(=O)[C@@H]1CC=C[C@@H]2CCN(Cc3ccc(OC)c(OC)c3)C(=O)[C@@H]21,.,.,-18%,.,-15%,.
COc1ccc(-c2ccc3[nH]c4c(c3c2)CCN2C[C@@H]([C@H](C)O)[C@@H](N(C)C(=O)Nc3cc(Cl)cc(Cl)c3)C[C@@H]42)cc1,?,-1%,-63%,.,?,21µM*
COc1ccc(-c2nnc(OC)c3ccccc23)cc1,17%,.,-8%,i,1%,5%
COc1ccc(-c2cc(C(F)(F)F)nc(N)n2)cc1,10%,30%,2%,i,-5%,5%
COc1ccc(NC(=O)CCCc2nnc3n(C(C)C)c(=O)c4sccc4n23)cc1Cl,.,.,-20%,.,-26%,.
COc1ccccc1N1CCN(c2ncnc3c2nnn3C)CC1,.,.,-6%,.,22%,.
CCC1CN(CCNC(=O)c2ccc3c(c2)OCCO3)Cc2cc(OC)ccc2O1 (stereo unspecified),.,.,.,i,.,.
CC1(C(=O)Nc2cnc3ccccc3c2)CCN1C(=O)c1ccccc1CCc1ccccc1 (stereo unspecified),?,20µM*,-36%,i,?,?
CCN(CC)S(=O)(=O)c1cc(NC(=O)CNc2cccc(S(=O)(=O)N3CCOCC3)c2)ccc1C,6.5µM*,2%,-5%,i,?,18µM*
Cc1ccccc1C(=O)N(C)[C@H]1C[C@H]2c3[nH]c4ccccc4c3CCN2C[C@H]1[C@H](C)O,-2%,9%,1%,i,?,0%
CCSc1ncc(Cl)c(C(=O)N(Cc2ccccc2)Cc2ccco2)n1,.,.,-36%,.,.,.
COc1cc(CNCc2ccccn2)ccc1OCc1ccc(Cl)cc1Cl,23µM*,-23%,-70%,i,?,21µM*
CNC(=O)c1ccc(N2C(=S)N(c3cnc(C#N)c(C(F)(F)F)c3)C(=O)C23CCC3)cc1F,.,14µM*,.,.,.,.
CCc1ccccc1N(C)C(=O)c1cn(CC(C)C)c(=O)c2cc(OC)c(OC)cc12,.,-39%,-29%,?,?,.
COCCC1CCCCN1Cc1nc(N2CCCC2)c2cc(OC)c(OC)cc2n1 (stereo unspecified),.,.,.,i,.,.
COc1ccc2[nH]c3c4c(ccc3c2c1)C(=O)C=CC4=O,13µM*,3.5µM*,-75%,6.3µM*,14µM*,16µM*
SMILES,HT1080NT lethal,ATXN2 expr inh,HepG2 viability,ATXN viability,TGFb SMAD3 inh,HT1080 IDH1KD tx
CCOc1ccc(-c2nonc2NC(=O)c2ccccc2C)cc1,.,.,-25%,.,-1%,.
Cc1ccccc1NC(=O)c1oc2c(c1C)-c1nn(Cc3cccc(Cl)c3)cc1CC2,.,.,-8%,.,?,.
O=C(Cn1c(=O)n(Cc2ccc(C(=O)NCc3ccc4c(c3)OCO4)cc2)c(=O)c2ccccc21)Nc1ccc(F)cc1F,.,-2%,2%,i,32%,.
CCCN(CCC)CCCNc1ccc(C(=O)Nc2cccc(OC)c2)cc1[N+](=O)[O-],?,-23%,-6%,i,5%,21µM*
Cc1ccc(Nc2nnc(-c3ccc(C)c(S(=O)(=O)N4CCN(C)CC4)c3)c3ccccc23)cc1,.,0%,0%,i,-30%,.
O=C(O)c1ccccc1/C=N/Nc1ccc(S(=O)(=O)N2CCCC2)cc1[N+](=O)[O-],13µM*,5%,-19%,i,6%,?
CCOc1ccc(S(=O)(=O)Nc2ccc3c(c2)n(C)c(=O)n3C)cc1,?,6%,-20%,i,12%,-24%
Cc1ccc(-c2noc(-c3ccccc3C(=O)NCc3ccco3)n2)cc1,1%,3%,-25%,i,-18%,-6%
Oc1ccc(CCNc2c3ccccc3nc3ccccc23)cc1O,23µM*,?,-20%,?,?,?
Cc1ccc(S(=O)(=O)/N=C2/C=C(C3C(=O)CC(C)(C)CC3=O)C(=O)c3ccccc32)cc1,-14%,17%,-76%,i,?,?
CCOc1ccc(OCC)c(NS(=O)(=O)c2ccc3c(c2)CCCN3C(C)=O)c1,.,14%,-28%,i,?,.
Cc1ccc(CNc2nc(CN3CCNC(=O)C3)nc3ccccc23)o1,.,.,.,i,.,.
COc1ccc(-c2cc(NC=O)c3ncc(-c4ccc(OC)c(OC)c4)n3c2)cc1,1µM*,-26%,5%,?,?,0.58µM*
Cc1ccc2[nH]c(-c3cccc(F)c3)cc(=O)c2c1,1.6µM*,14%,22%,i,?,1.5µM*
CCOc1ccc(-c2cc(C(=O)NCc3ccccc3Cl)c3ccccc3n2)cc1,.,13%,-1%,i,-13%,.
COc1ccccc1Nc1c2c(nc3ccccc13)CCC2,?,?,-27%,?,18µM*,?
Nc1ccc2c(c1)C(=O)C(=O)c1ccccc1-2,4.6µM*,4.5µM*,4µM*,6.3µM*,?,?
Cc1cccnc1NC(=O)/C=C/c1ccc2c(c1)OCO2,-9%,17%,-22%,i,-19%,0%
